Assay results published in PubChem BioAssay (EPA / NIEHS).
Several values for one entry are separate records, joined by “and”; a condition that tells them apart may be missing. Equal entries are not always repeated. Records with an inconclusive call do not appear. A structure can be active in one record and inactive in another. Activity calls are given as the source filed them. How the source made its calls: active means hit-call score of the fitted dose curve at least 0.9, where 1 is the maximum; inconclusive means response in the unintended direction; inactive means score below 0.9.

Columns and labels:
[1] = ATG_M_06_XSP2: Attagene TRANS-FACTORIAL Multi-Species (XSP2) HepG2 Assay for M06 Transcription Factor (Internal Marker) (AID 2283811);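 further: hits are increases in signal above the DMSO baseline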
Method in brief: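 HepG2 cells transiently transfected with GAL4-UAS multiple reporter units, medium containing 3 nM 6-alpha-fluorotestosterone and 1.5 nM norgestrel; reporter mRNA measured 24 hours post-dosing by RT-PCR and capillary electrophoresis. Internal background marker, gain of signal vs DMSO.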

[2] = tested on: turtle Estrogen Receptor (ERa), gene 101933533; test: ATG_trERa_XSP2: Attagene TRANS-FACTORIAL Multi-Species (XSP2) HepG2 Assay for turtle Estrogen Receptor (ERa) (AID 2283812);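 further: human HepG2 liver cells transiently expressing turtle ERa-Gal4 chimeric receptor; actives raise reporter signal above DMSO so AC50 reflects agonist activity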
Method in brief: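 HepG2 cells transiently transfected with GAL4-UAS reporter units expressing turtle ERa-Gal4 chimera. Reporter mRNA measured after 24 h dosing by RT-PCR, fluorescent labelling and capillary electrophoresis; gain of signal fitted versus DMSO.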

[3] = molecular target: Estrogen receptor beta (Homo sapiens) (UniProt Q92731); test: ATG_hERb_XSP2: Attagene TRANS-FACTORIAL Multi-Species (XSP2) HepG2 Assay for human Estrogen Receptor (ERb) (AID 2283813);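 further: actives raise reporter mRNA above DMSO so AC50 reflects agonist induction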
Chain of Estrogen receptor beta (Homo sapiens) (Q92731 whole entry, looked up, the tested form may be a part): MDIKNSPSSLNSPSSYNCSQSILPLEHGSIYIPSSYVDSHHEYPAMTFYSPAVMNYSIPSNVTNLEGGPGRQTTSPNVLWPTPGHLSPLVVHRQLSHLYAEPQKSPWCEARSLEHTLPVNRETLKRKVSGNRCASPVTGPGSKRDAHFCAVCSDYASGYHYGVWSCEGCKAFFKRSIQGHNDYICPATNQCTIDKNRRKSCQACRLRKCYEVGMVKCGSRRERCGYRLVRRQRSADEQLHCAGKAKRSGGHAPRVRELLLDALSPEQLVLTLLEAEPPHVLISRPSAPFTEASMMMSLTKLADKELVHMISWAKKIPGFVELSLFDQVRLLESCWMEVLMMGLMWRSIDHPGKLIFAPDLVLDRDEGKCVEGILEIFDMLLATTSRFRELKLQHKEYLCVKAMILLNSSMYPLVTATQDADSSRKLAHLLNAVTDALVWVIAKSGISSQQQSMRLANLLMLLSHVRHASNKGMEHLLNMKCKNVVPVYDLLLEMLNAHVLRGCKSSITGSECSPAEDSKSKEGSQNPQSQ
Method in brief: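 HepG2 cells transiently transfected with GAL4-UAS reporter units and chimeric human ERb-Gal4, 24 h exposure. Reporter mRNA quantified by RT-PCR with FAM labelling, HpaI digestion and capillary electrophoresis; gain of signal versus DMSO.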

[4] = molecular target: zebrafish Estrogen Receptor (ER1), esr1 (gene 259252) (UniProt P57717); test: ATG_zfER1_XSP2: Attagene TRANS-FACTORIAL Multi-Species (XSP2) HepG2 Assay for zebrafish Estrogen Receptor (ER1) (AID 2283816)
Chain of zebrafish Estrogen Receptor (ER1), esr1 (gene 259252) (P57717 whole entry, looked up, the tested form may be a part): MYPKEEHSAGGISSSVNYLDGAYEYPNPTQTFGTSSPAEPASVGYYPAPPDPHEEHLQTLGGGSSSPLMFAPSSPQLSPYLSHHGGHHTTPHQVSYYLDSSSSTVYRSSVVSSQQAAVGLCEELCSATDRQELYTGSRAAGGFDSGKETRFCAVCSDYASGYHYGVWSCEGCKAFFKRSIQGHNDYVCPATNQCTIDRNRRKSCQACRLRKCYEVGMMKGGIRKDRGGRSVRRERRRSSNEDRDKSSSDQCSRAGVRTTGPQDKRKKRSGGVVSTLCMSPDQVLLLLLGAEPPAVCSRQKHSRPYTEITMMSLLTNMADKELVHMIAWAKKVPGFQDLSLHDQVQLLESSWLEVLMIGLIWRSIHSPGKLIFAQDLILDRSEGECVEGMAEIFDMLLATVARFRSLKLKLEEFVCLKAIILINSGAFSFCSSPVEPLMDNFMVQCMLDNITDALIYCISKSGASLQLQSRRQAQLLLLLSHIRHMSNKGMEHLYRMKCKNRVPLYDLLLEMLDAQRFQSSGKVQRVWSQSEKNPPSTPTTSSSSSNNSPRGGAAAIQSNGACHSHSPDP
Method in brief: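 HepG2 cells transiently transfected with a GAL4-UAS reporter and a chimeric zebrafish ER1-Gal4 construct, dosed 24 h. Reporter mRNA quantified by RT-PCR, labelling, HpaI digestion and capillary electrophoresis, relative to DMSO.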

[5] = molecular target: chicken Estrogen Receptor (ERa), ESR1 (gene 396099) (UniProt P06212); test: ATG_chERa_XSP2: Attagene TRANS-FACTORIAL Multi-Species (XSP2) HepG2 Assay for chicken Estrogen Receptor (ERa) (AID 2283817);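 further: actives raise reporter signal above DMSO so AC50 reflects ER activation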
Chain of chicken Estrogen Receptor (ERa), ESR1 (gene 396099) (P06212 whole entry, looked up, the tested form may be a part): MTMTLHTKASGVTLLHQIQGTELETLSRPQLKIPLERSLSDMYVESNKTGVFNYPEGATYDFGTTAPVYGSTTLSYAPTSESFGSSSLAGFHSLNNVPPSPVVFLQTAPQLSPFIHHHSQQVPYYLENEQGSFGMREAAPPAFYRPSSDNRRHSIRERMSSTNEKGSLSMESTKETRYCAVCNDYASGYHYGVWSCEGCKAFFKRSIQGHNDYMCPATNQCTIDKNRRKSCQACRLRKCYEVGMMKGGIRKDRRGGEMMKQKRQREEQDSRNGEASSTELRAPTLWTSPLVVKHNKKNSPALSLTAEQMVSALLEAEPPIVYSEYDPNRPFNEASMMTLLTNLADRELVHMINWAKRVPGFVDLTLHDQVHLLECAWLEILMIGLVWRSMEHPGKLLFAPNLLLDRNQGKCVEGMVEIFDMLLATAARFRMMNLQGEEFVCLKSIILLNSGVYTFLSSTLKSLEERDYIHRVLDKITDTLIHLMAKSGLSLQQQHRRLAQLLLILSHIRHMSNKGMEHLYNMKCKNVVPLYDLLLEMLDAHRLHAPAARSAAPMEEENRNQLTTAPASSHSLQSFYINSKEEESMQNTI
Method in brief: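 Transiently transfected HepG2 cells expressing chimeric chicken ERa-GAL4 reporter units, dosed 24 h with 3 nM 6-alpha-fluorotestosterone and 1.5 nM norgestrel present. Reporter mRNA measured by RT-PCR and capillary electrophoresis; gain-of-signal fitted relative to DMSO.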

[6] = tested on: zebrafish Estrogen Receptor (ER2a), gene 317734; test: ATG_zfER2a_XSP2: Attagene TRANS-FACTORIAL Multi-Species (XSP2) HepG2 Assay for zebrafish Estrogen Receptor (ER2a) (AID 2283818);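 further: hits raise reporter mRNA so AC50 reflects activation of zebrafish ER2a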
Method in brief: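 HepG2 cells transiently transfected with GAL4-UAS reporter units and chimeric zebrafish ER2a-Gal4, exposed 24 h; medium contains 3 nM 6-alpha-fluorotestosterone and 1.5 nM norgestrel. Reporter mRNA quantified by RT-PCR, HpaI digestion, capillary electrophoresis; gain versus DMSO.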

[7] = tested on: frog Estrogen Receptor (ER), gene 398734; test: ATG_frER1_XSP2: Attagene TRANS-FACTORIAL Multi-Species (XSP2) HepG2 Assay for frog Estrogen Receptor (ER) (AID 2283821);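 further: hits raise reporter mRNA above DMSO baseline so potency means agonist or activator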
Method in brief: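 HepG2 cells transiently transfected with GAL4-UAS reporter units expressing a chimeric frog ER-Gal4 protein; 24 h exposure. Reporter mRNA quantified by RT-PCR, fluorescent labelling and capillary electrophoresis; gain of signal fitted against DMSO baseline.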

[8] = tested on: zebrafish Estrogen Receptor (ER2b), gene 317733; test: ATG_zfER2b_XSP2: Attagene TRANS-FACTORIAL Multi-Species (XSP2) HepG2 Assay for zebrafish Estrogen Receptor (ER2b) (AID 2283823);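 further: fitted upward as reporter gain over DMSO so potency reflects activation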
Method in brief: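 Reporter transcripts quantified by RT-PCR, fluorescent labelling and capillary electrophoresis after 24 h dosing of transfected HepG2 expressing zebrafish ER2b-GAL4 fusion. Medium contained 3 nM 6-alpha-fluorotestosterone plus 1.5 nM norgestrel; DMSO baseline.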

[9] = tested on: frog Estrogen Receptor (ER2), gene 100174814; test: ATG_frER2_XSP2: Attagene TRANS-FACTORIAL Multi-Species (XSP2) HepG2 Assay for frog Estrogen Receptor (ER2) (AID 2283828)
Method in brief: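 HepG2 cells transiently transfected with multiplexed GAL4-UAS reporter units expressing chimeric frog ER2–Gal4 protein; reporter mRNA measured 24 h after chemical dosing by RT-PCR, fluorescent labeling and capillary electrophoresis. Gain-of-signal fitted relative to DMSO baseline.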

[10] = molecular target: Peroxisome proliferator-activated receptor gamma (Homo sapiens) (UniProt P37231); test: ATG_hPPARg_XSP2: Attagene TRANS-FACTORIAL Multi-Species (XSP2) HepG2 Assay for human Peroxisome Proliferator-activated Receptor gamma (PPARg) (AID 2283829);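 further: actives raise reporter mRNA above DMSO so AC50 reflects PPARg activation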
Chain of Peroxisome proliferator-activated receptor gamma (Homo sapiens) (P37231 whole entry, looked up, the tested form may be a part): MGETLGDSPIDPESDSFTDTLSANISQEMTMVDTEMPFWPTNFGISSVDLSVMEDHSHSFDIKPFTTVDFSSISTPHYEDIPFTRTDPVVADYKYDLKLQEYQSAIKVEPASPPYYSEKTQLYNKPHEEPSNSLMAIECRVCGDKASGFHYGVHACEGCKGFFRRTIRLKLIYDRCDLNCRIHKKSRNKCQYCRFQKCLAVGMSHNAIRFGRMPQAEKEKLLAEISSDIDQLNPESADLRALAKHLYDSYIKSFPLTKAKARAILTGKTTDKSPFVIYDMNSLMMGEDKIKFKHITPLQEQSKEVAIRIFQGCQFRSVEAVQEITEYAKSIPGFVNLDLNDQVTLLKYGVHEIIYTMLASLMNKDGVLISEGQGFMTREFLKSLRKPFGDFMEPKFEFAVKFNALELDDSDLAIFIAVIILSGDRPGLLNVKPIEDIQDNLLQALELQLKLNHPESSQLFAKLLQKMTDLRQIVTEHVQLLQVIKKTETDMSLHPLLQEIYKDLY
Method in brief: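 HepG2 cells transiently transfected with GAL4-UAS reporter units driven by chimeric NR-Gal4 proteins; androgen receptor stimulated with 3 nM 6-alpha-fluorotestosterone and 1.5 nM norgestrel. After 24 h, reporter mRNA quantified by RT-PCR and capillary electrophoresis versus DMSO.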

[11] = molecular target: mouse Peroxisome Proliferator-activated Receptor gamma (PPARg), Pparg (gene 19016) (UniProt P37238); test: ATG_mPPARg_XSP2: Attagene TRANS-FACTORIAL Multi-Species (XSP2) HepG2 Assay for mouse Peroxisome Proliferator-activated Receptor gamma (PPARg) (AID 2283830);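 further: hits are gains in reporter mRNA above DMSO so AC50 marks activation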
Chain of mouse Peroxisome Proliferator-activated Receptor gamma (PPARg), Pparg (gene 19016) (P37238 whole entry, looked up, the tested form may be a part): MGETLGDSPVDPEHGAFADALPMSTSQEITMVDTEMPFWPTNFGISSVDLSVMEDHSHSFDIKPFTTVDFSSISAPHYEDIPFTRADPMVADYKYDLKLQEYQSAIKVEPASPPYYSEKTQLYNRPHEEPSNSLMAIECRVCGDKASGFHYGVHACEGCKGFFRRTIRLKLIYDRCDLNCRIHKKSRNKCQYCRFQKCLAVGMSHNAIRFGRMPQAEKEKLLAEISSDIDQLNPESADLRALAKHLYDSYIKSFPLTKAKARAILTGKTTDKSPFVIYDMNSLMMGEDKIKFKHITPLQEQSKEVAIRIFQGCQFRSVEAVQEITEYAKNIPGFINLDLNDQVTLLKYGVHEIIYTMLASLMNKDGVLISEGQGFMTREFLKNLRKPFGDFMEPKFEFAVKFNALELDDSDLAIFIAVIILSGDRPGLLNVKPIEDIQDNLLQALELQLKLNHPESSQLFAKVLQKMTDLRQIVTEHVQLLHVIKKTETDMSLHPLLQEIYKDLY
Method in brief: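 HepG2 cells transiently transfected with GAL4-UAS reporter units for chimeric NR-Gal4 proteins including mouse PPARg, exposed 24 h; medium contained 3 nM 6-alpha-fluorotestosterone and 1.5 nM norgestrel. Reporter mRNA quantified by RT-PCR, HpaI digestion and capillary electrophoresis, vs DMSO.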

[12] = molecular target: Nuclear receptor subfamily 1 group I member 2 (Mus musculus) (UniProt O54915); test: ATG_mPXR_XSP2: Attagene TRANS-FACTORIAL Multi-Species (XSP1) HepG2 Assay for mouse Pregnane X Receptor (PXR) (AID 2283831)
Chain of Nuclear receptor subfamily 1 group I member 2 (Mus musculus) (O54915 whole entry, looked up, the tested form may be a part): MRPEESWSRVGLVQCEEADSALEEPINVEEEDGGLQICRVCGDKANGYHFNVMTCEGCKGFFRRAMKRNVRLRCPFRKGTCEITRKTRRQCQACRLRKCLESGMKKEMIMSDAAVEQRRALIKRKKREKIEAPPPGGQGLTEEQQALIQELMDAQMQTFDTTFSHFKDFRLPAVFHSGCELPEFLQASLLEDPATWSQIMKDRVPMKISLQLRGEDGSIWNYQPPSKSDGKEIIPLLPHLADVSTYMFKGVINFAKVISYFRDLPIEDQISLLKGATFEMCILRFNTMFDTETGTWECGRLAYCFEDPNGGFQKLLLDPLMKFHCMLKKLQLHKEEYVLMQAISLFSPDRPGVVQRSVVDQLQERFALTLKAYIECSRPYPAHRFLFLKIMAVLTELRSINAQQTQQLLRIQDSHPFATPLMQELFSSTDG
Method in brief: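 HepG2 cells transiently transfected with GAL4-UAS reporter units expressing chimeric NR-Gal4 proteins; 24 h compound exposure. Reporter mRNA quantified by RT-PCR and capillary electrophoresis fluorescence; gain of signal fitted against DMSO.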

[13] = molecular target: zebrafish Thyroid Hormone Receptor alpha (TRa), thraa (gene 30670) (UniProt Q98867); test: ATG_zfTRa_XSP2: Attagene TRANS-FACTORIAL Multi-Species (XSP1) HepG2 Assay for zebrafish Thyroid Hormone Receptor alpha (TRa) (AID 2283832);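 further: actives raise zebrafish TRa-Gal4 reporter transcript above DMSO baseline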
Chain of zebrafish Thyroid Hormone Receptor alpha (TRa), thraa (gene 30670) (Q98867 whole entry, looked up, the tested form may be a part): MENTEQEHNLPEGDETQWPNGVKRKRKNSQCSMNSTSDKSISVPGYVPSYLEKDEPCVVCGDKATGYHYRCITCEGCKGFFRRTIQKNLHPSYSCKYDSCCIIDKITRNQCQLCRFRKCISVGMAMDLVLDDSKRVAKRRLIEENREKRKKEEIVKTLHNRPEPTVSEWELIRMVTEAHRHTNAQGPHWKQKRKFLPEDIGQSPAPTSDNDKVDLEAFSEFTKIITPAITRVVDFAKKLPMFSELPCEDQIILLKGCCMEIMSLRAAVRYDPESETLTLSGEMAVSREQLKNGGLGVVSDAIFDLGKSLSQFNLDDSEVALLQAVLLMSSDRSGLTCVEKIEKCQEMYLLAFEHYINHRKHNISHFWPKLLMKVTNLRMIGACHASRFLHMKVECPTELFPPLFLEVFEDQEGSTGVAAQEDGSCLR
Method in brief: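 Chimeric receptor-Gal4 activity was assessed in transfected human liver HepG2 cells 24 h after dosing, using reporter transcript levels detected by RT-PCR and capillary electrophoresis. DMSO served as baseline.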

[14] = tested on: turtle Thyroid Hormone Receptor, alpha (TRa), gene 101949057; test: ATG_trTRa_XSP2: Attagene TRANS-FACTORIAL Multi-Species (XSP1) HepG2 Assay for turtle Thyroid Hormone Receptor, alpha (TRa) (AID 2283834);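 further: hits raise reporter mRNA over the DMSO baseline so AC50 marks activators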
Method in brief: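 HepG2 cells transiently transfected with GAL4-UAS reporter units for chimeric turtle TRa-Gal4; mRNA measured 24 h after dosing by RT-PCR and capillary electrophoresis fluorescence, gain of signal fitted against DMSO.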

[15] = ATG_XTT_Cytotoxicity_XSP1: Cytotoxicity Assessment in the Attagene TRANS-FACTORIAL Multi-Species (XSP1) HepG2 Assay (AID 2283810)
Method in brief: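 XTT viability readout taken at 24 hours post-dosing in HepG2 liver cells co-treated with 3 nM 6-alpha-fluorotestosterone. Signal loss relative to DMSO controls reflects cytotoxicity.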

[16] = molecular target: GAL4 Transcription Factor (Internal Marker), GAL4 (gene 855828) (UniProt P04386); test: ATG_GAL4_XSP2: Attagene TRANS-FACTORIAL Multi-Species (XSP2) HepG2 Assay for GAL4 Transcription Factor (Internal Marker) (AID 2283814);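 further: GAL4 reporter mRNA background control in MRTU transfected cells not a receptor target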
Chain of GAL4 Transcription Factor (Internal Marker), GAL4 (gene 855828) (P04386 whole entry, looked up, the tested form may be a part): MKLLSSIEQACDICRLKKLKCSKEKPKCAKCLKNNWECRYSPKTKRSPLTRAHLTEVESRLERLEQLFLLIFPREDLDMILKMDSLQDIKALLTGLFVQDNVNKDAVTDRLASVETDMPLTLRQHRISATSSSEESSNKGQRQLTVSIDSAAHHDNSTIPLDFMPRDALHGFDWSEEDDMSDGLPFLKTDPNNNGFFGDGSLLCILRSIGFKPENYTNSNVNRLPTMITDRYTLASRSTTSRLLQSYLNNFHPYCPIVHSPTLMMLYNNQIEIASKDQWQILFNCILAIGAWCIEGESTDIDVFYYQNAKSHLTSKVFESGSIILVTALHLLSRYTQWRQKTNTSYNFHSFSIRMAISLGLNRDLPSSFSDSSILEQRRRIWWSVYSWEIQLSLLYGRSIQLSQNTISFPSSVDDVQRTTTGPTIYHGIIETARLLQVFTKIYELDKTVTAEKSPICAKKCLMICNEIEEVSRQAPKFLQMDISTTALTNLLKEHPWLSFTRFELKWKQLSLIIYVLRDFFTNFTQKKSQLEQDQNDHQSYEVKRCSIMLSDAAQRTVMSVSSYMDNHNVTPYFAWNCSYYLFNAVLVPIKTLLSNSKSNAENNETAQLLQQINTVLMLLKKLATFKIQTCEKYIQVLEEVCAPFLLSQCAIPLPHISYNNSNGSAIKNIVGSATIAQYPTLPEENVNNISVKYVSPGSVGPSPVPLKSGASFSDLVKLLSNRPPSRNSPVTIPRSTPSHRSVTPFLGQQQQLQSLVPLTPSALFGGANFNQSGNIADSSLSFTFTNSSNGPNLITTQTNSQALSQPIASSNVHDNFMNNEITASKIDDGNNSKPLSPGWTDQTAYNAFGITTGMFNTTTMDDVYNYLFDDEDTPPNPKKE
Method in brief: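 HepG2 cells transiently transfected with GAL4-UAS reporter units, stimulated with 3 nM 6-alpha-fluorotestosterone plus 1.5 nM norgestrel, dosed 24 h. Reporter mRNA by RT-PCR/capillary electrophoresis; gain-of-signal fit versus DMSO, background control.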

[17] = tested on: chicken Androgen Receptor (AR), gene 422165; test: ATG_chAR_XSP2: Attagene TRANS-FACTORIAL Multi-Species (XSP2) HepG2 Assay for chicken Androgen Receptor (AR) (AID 2283819);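 further: hits raise reporter mRNA above DMSO so potency is for activation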
Method in brief: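 HepG2 cells transiently transfected with chicken AR–GAL4 chimeric reporter constructs, stimulated with 3 nM 6-alpha-fluorotestosterone plus 1.5 nM norgestrel, dosed 24 h. Reporter mRNA quantified by RT-PCR and capillary electrophoresis; gain of signal fitted versus DMSO.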

[18] = molecular target: Estrogen receptor (Homo sapiens) (UniProt P03372); test: ATG_hERa_XSP2: Attagene TRANS-FACTORIAL Multi-Species (XSP2) HepG2 Assay for human Estrogen Receptor (ERa) (AID 2283827)
Method in brief: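 HepG2 cells transiently transfected with multiplexed GAL4-UAS reporters driven by chimeric receptor-Gal4 proteins, dosed 24 h with 3 nM 6-alpha-fluorotestosterone and 1.5 nM norgestrel present. Reporter mRNA by RT-PCR and capillary electrophoresis; gain-of-signal fit versus DMSO.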

[19] = tested on: zebrafish Peroxisome Proliferator-activated Receptor gamma (PPARg), gene 557037; test: ATG_zfPPARg_XSP2: Attagene TRANS-FACTORIAL Multi-Species (XSP2) HepG2 Assay for zebrafish Peroxisome Proliferator-activated Receptor gamma (PPARg) (AID 2283833);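 further: actives increase reporter signal over DMSO so AC50 reflects activation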
Method in brief: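 HepG2 cells transiently transfected with multiplexed GAL4-UAS reporter units expressing chimeric NR-Gal4 receptors, dosed 24 h. Reporter mRNA quantified by RT-PCR, fluorescent labelling, HpaI digestion and capillary electrophoresis; gain of signal fitted against DMSO.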

[20] = ATG_M_19_XSP2: Attagene TRANS-FACTORIAL Multi-Species (XSP2) HepG2 Assay for M32 Transcription Factor (Internal Marker) (AID 2283822)
Method in brief: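 Internal background marker in a multi-species nuclear receptor TRANS panel: transfected HepG2 cells exposed 24 h, with 3 nM 6-alpha-fluorotestosterone and 1.5 nM norgestrel present. Readout is RT-PCR of reporter transcripts resolved by capillary electrophoresis, gain-of-signal versus DMSO.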

Oc1ccc2c(c1)-c1ccccc1C2
outcome [1]: inactive | AC50 [2]: 6.32 µM (active) and 3.91 µM (active) | AC50 [3]: 5.52 µM (active) and 2.58 µM (active) | AC50 [4]: 14.7 µM (active) and 6.87 µM (active) | AC50 [5]: 4.69 µM (active) and 2.17 µM (active) | AC50 [6]: 2.55 µM (active) | outcome [6]: inactive | AC50 [7]: 4.78 µM (active) and 2.89 µM (active) | AC50 [8]: 21.4 µM (active) and 12.1 µM (active) | AC50 [9]: 6.95 µM (active) and 3.52 µM (active) | AC50 [10]: 19.8 µM (active) and 28.4 µM (active) | AC50 [11]: 43.9 µM (active) and 49.3 µM (active) | AC50 [12]: 17.1 µM (active) and 44.2 µM (active) | outcome [13]: inactive | outcome [14]: inactive

O=P(OC(CCl)CCl)(OC(CCl)CCl)OC(CCl)CCl
outcome [15]: inactive | outcome [1]: inactive | outcome [2]: inactive | outcome [3]: inactive | outcome [16]: inactive | outcome [4]: inactive | outcome [5]: inactive | outcome [17]: inactive | outcome [7]: inactive | outcome [8]: inactive | AC50 [18]: 7.39 µM (active) | outcome [9]: inactive | AC50 [10]: 50.5 µM (active) | AC50 [11]: 26.2 µM (active) | AC50 [12]: 703 nM (active) | outcome [13]: inactive | outcome [19]: inactive | outcome [14]: inactive

Clc1nc(Cl)c(Cl)c(Cl)c1Cl
AC50 [2]: 26.2 µM (active) and 151 µM (active) | outcome [3]: inactive | outcome [4]: inactive | AC50 [5]: 26.6 µM (active) and 86.3 µM (active) | outcome [6]: inactive | AC50 [7]: 100 µM (active) | outcome [7]: inactive | outcome [20]: inactive | AC50 [8]: 184 µM (active) | outcome [8]: inactive | AC50 [9]: 26 µM (active) | AC50 [10]: 1.04 µM (active) and 14.9 µM (active) | AC50 [11]: 1.48 µM (active) and 2.05 µM (active) | outcome [12]: inactive | outcome [13]: inactive | outcome [19]: inactive
